The experiment has as its target DTX1. Put plainly: pooled miR-30 sensor sort-seq; sequence = guide strand. The settings on record: shRNA.
As for TTCTTTTGTAGAACTGCTCAGT, the sensor-assay potency score (higher = more potent) was -0.299.
As for TTTAAGGTGCTTCTTCTTGGTC, the figure is -0.486; as for TGTCTCTTCTCTTCCAGCCTGG, 0.154.
With TAGATGAGGTAGCAGAAGCCTA, the sensor-assay potency score (higher = more potent) is -1.12.
As for TTCACCTTCTGCATGTATCTTC, the figure is 0.43.
In the case of TTCATCTGCGACATGCTGTTGA it was 0.174.
In the case of TCTAGGTAGCTAGCGTCCGGGT it was -1.53; in that of TGAGGTTGGATCCAAACTCGGT, -0.565.
On to TTGTTGGGTAGATAGCAGTGGC, for which the sensor-assay potency score (higher = more potent) is -0.92.
In the case of TATTTCTCCACCCACAGTGGGA, the sensor-assay potency score (higher = more potent) is -0.561.
As for TGCTTCTTCTTGGTCTTGCGGC, the figure is -0.99; as for TGTATCTTCGAACCACATCCTC, -0.0113.
TTGGATCCAAACTCGGTCTTGT yielded a sensor-assay potency score (higher = more potent) of 0.0701.
In the case of TTGCGGTGAACTTCTTCCCGGG it was -0.0133.
Sequence TAGAACTGCTCAGTCATCTGGG returned a sensor-assay potency score (higher = more potent) of 0.451.
As to TTTTGAAAAGAGCAATCGCTGG, the sensor-assay potency score (higher = more potent) was -0.945.
On to TTTGTAGAACTGCTCAGTCATC, for which the sensor-assay potency score (higher = more potent) was -1.13.
As to TTGACCAGCAGGCACTGCTGGC, the sensor-assay potency score (higher = more potent) is -1.17.
TATCTTCGAACCACATCCTCGG: the sensor-assay potency score (higher = more potent) stood at 0.116.
As for TCTTCGAACCACATCCTCGGGA, the figure is -0.159; as for TTGGTCTTGCGGCACACCCCGG, -0.985.

For the origin of these results see the OligoGym collection.
Note: reference of the scale not given here.
